Results as given in ChEMBL document CHEMBL3988442, “University of Dundee, Small-Polar-MMV Screening Library” (2021).
Out of some 48,000 compounds screened, about 13,000 (27%) showed an effect of 50% or more. The list shows a part of the results.

test system: Wolbachia pipientis; experiment: Anti-Wolbachia Cell-Based Screen; assay type: functional; set-up: scale not given: in the data most compounds retested in dose-response had high values; conditions: 5 µM

SMILES	Percent Effect
Cc1cc(C)n(NC(=O)c2ccccc2F)c(=O)c1	67.62%
CC(=O)NCC(=O)N1CCOCC(Cc2ccc3c(ccn3C)c2)C1 (stereo not drawn)	143.9%
Cc1ccc(C(=O)OC(C)Cn2cccn2)c(=O)[nH]1 (stereo not drawn)	-0.638%
CCCN(Cc1cccnc1)C(=O)C1CCNC1 (stereo not drawn)	-6.629%
N#Cc1cccc(C(=O)NC2CCc3c(ccc(=O)n3CC3CC3)C2)c1 (stereo not drawn)	110.8%
Cc1cnc(C(=O)N2CCC3(CC2)C(=O)NCCN3CC(C)C)cn1	4.389%
CCS(=O)(=O)N1C[C@@H](O)[C@H](N(C)Cc2ccc(F)cc2)C1	127.5%
Cc1ccc(N(C)[C@@H]2CC[C@@H]3CN(C(=O)Cc4cccs4)C[C@@H]32)nn1	112.9%
CCCNC(=O)C(C)Nc1cccc(Oc2ccc(C#N)cn2)c1 (stereo not drawn)	-3.4%
CC(=O)N1CCC2(CC1)c1ncc(-c3ccccc3)n1CCN2C(C)=O	23.35%
O=C(CCNC(=O)C1CCCC1)NCc1ccccc1Cn1cncn1	1.009%
CC(C)c1nnc2n1CCN(C(=O)c1ccc(S(C)(=O)=O)cc1)C2	-9.775%
Cc1ccc(-c2ncc(C(=O)N3CCN4CCCCC4C3)c(O)n2)cc1 (stereo not drawn)	8.265%
Clc1cc(N2CCN(C3CCOCC3)CC2)nc2[nH]ccc12	109.8%
Cc1cnn(CC2CN(Cc3nc4ccccc4c(=O)[nH]3)CCO2)c1 (stereo not drawn)	128.5%
Cc1ccc(NC(=O)CSCc2cccnc2)nc1	4.357%
CCN(C)CC(=O)N1CCN(Cc2ccccc2)[C@@H]2CS(=O)(=O)C[C@@H]21	-19.14%
NC1(CN2CCCCC2)CCCCC1	100.8%
CCn1ncnc1C(C)NC(=O)C1CCN(C(=O)COC)CC1 (stereo not drawn)	0.6867%
CC(C)(NC(=O)Cc1ccccc1F)C(=O)O	90.43%
Cc1ccc(NC(=O)C2CCCN2C(=O)C2CC2)nc1 (stereo not drawn)	4.832%
CCc1cnc(CN(C)C(=O)NC2CCN(c3ccccc3)C2)s1 (stereo not drawn)	0.02013%
O=C(O)C(F)(F)F.O=C(O)C(F)(F)F.c1cncc(COCc2nnc3n2CCN(Cc2ccoc2)C3)c1	7.608%
CCOc1ncc(NC(=O)c2ccco2)c(OCC)n1	6.887%
CCC(Nc1nc(CCN)nc2ccccc12)c1cccs1 (stereo not drawn)	21.59%
COc1nn(C)c2c1CCCN(C(=O)c1ccccc1)C2	-3.094%

SMILES	Percent Effect
CCOC(=O)C1CCN(Cc2csc(C(C)(C)C)n2)CC1	-1.919%
Cc1nc2c(c(NCC(=O)NC(C)C)n1)Cc1ccccc1OC2	92.9%
Cc1cc2c(=O)n(CCSc3cnn[nH]3)cnc2s1	114.6%
O=C(CSc1ccc2c(c1)OCCO2)NS(=O)(=O)c1ccccc1Cl	-4.158%
O=C(O)C(F)(F)F.c1ccc(C[C@H]2CN(Cc3nccs3)CC[C@@H]2OCC2CC2)cc1	-18.04%
O=C(NCCc1cccs1)N1CCCC1CCCO (stereo not drawn)	-4.53%
COCC(C)NCc1ccc2[nH]c(C)c(C)c2c1 (stereo not drawn)	5.235%
CC(C)(C)NC(=O)C[C@@H]1CCNC[C@@H]1Cc1cc(C(C)(C)C)on1	-4.858%
O=C(c1cc(F)ccc1F)C1CCN(C(=O)c2ccco2)CC1	137.2%
CNS(=O)(=O)c1ccc(CNC(=O)NCC2CCC2)cc1	-8.591%
CN(C)C[C@H]1O[C@H](Cc2cc(-c3ccccn3)on2)CC[C@@H]1O	-5.695%
CC(C)N1Cc2c(C(=O)N3CCN(C)CC3)nn(C)c2C1	107%
COc1cccc(CNC(=O)N2CCN3CCNC(=O)C3C2)c1 (stereo not drawn)	-4.227%
Cc1ncsc1C(=O)N1CCC(c2ncncc2-c2ccnc(N)c2)C1 (stereo not drawn)	113.1%
O=C(NCc1cn2c(n1)CN(Cc1nccs1)CC2)C1CCC1.O=C(O)C(F)(F)F	-3.871%
O=C(COc1coc(CN2CCCCC2)cc1=O)Nc1ccccc1Cl	12.81%
Cc1ccc(CS(=O)(=O)Cc2nc(N)nc(N(C)C)n2)cc1	10.59%
O=C(c1ccnc(CC2COc3ccccc3C2)c1)N1CCCC1 (stereo not drawn)	99.57%
O=C(Cc1ccc(Cl)cc1)N1CCC(O)(C(F)(F)F)C1 (stereo not drawn)	-18.33%
O=C(c1ccncc1)N1CCn2c(nnc2-c2ccccc2)C1	-8.4%
Cc1ccoc1C(=O)N1CCc2ccc(=O)n(CCN(C)C)c2CC1.O=C(O)C(F)(F)F	99.37%
COC(=O)CCN1CCC(NC(=O)OC(C)(C)C)CC1	-7.075%
CC(C)c1nc2n(n1)CC(NCCc1cccs1)CC2 (stereo not drawn)	0.7675%
CC(C)N(C)[C@@H]1CCN(Cc2ccco2)[C@H]1Cc1ccccc1	2.864%
Cc1cc(C)c(C(=O)NC(c2nnc3n2CCNCC3)C(C)C)c(C)c1 (stereo not drawn)	-5.156%
Cc1ncoc1C(=O)N1CCc2[nH]nc(-c3ccc4c(c3)OCO4)c2C1	-5.297%

SMILES	Percent Effect
COc1ccccc1OC1(C(=O)O)CCN(c2cnccn2)CC1	-132.5%
CCOc1ccccc1C(C(=O)O)N(C)Cc1cc(C)[nH]n1 (stereo not drawn)	105.4%
Cc1nc(C)n(CC2CCCCN2CC(=O)Nc2cc(C)on2)n1 (stereo not drawn)	106.4%
Cc1ccc(CN2CCCC(c3nnc(CN4CCCCC4)n3C)C2)s1 (stereo not drawn)	9.152%
O=C(NCc1cccc(F)c1)N1CCc2ncnc(NC3CC3)c2CC1	117.5%
COC(=O)c1ccc(CNC(=O)CN2C[C@@H](NC(C)=O)[C@H](C(C)C)C2)o1	2.567%
Cc1ccc2c(c1)c(CNC(=O)C1CCN(C(C)C)CC1)nn2C	-24.27%
COCc1ncn2c1CN(S(=O)(=O)Cc1ccc(C)cc1)CC2.O=C(O)C(F)(F)F	14.75%
Cc1cnn(CCNC(C)c2nnc(-c3cccc(Cl)c3)o2)c1 (stereo not drawn)	-21.78%
CCN1CC(CN(C)Cc2nc(-c3cccc(Cl)c3)oc2C)CC1=O (stereo not drawn)	102.8%
CC(NC(=O)NCCNc1ccccn1)c1cccs1 (stereo not drawn)	84.24%
Cn1cc(C(=O)CC2CCCN2C(=O)c2ccc3[nH]ncc3c2)cn1 (stereo not drawn)	-6.365%
CCCN(C)CC1CCN(c2ccc(Br)c(C)n2)C1 (stereo not drawn)	-15.16%
CCc1ccc(O)c(C(=O)N2CCN(CC(=O)N(C)C)CC2)c1	4.973%
CC(C)c1cnc(CN2C(=O)CC3(CCSC3)C2=O)o1 (stereo not drawn)	17.31%
CS(=O)(=O)N1CCCn2nc(CNc3ncccn3)cc2C1	-7.874%
CCNc1ncc(C(=O)N2CCC(c3ccccc3C(=O)O)C2)cn1 (stereo not drawn)	-1.411%
COCCN1CCN(CC(=O)N(C)Cc2ccccc2)CC1C (stereo not drawn)	2.857%
CC1CCN(C(=O)c2cccc(CN3CCOCC3)c2)CC1	117.9%
CC(=O)Nc1nc(-c2ccccc2)c[nH]1	-21.73%
COCCN1CC(O)CN(C(=O)c2ccc(SC)cc2)CC1=O (stereo not drawn)	110.7%
CC(c1nc(C2CC2)no1)N1CCN(CCCN2CCCC2=O)CC1 (stereo not drawn)	95.99%
Cc1nc(CNC(=O)Nc2ccc3c(c2)CCCC(=O)N3)sc1C	3.802%
Cc1cc(N)nc(SC2CCN(c3ccccc3F)C2=O)n1 (stereo not drawn)	10.35%
Cc1noc(C)c1CCC(=O)N1CCCC(n2cccn2)C1 (stereo not drawn)	112.2%
CC(C)Nc1ncccc1C(=O)NC1CC(=O)N(CC(F)(F)F)C1 (stereo not drawn)	5.646%

SMILES	Percent Effect
C[S+]([O-])c1ccc(NC(=O)CC2=CCCCC2)cc1 (stereo not drawn)	-2.422%
CN1CC[C@H]2CN(C(=O)c3csc(Cc4ccccc4)n3)C[C@H]21	0.1576%
CCc1nnc2n1CCN(Cc1csc(NC(C)=O)n1)C2	125.2%
O=C(NCCN1CCOCC1)c1ccn(-c2ccccc2F)n1	7.854%
Cc1ccoc1C(=O)N1CC[C@@H]2O[C@@H](C)C[C@H]2C1	0.7135%
CCS(=O)(=O)N1CCc2ccc(NC(=O)NCCc3ccccc3)cc21	122.4%
COCCN(C)CC(=O)N1C[C@@H](NC(C)=O)[C@H](c2ccc(OC)cc2)C1	3.177%
CCn1ccnc1C1CCN(C(=O)C(O)c2ccc(OC)cc2)CC1 (stereo not drawn)	13.84%
CCNC(=O)[C@@H]1C[C@H](N)CN1Cc1ccc(-c2ccccc2C#N)o1	18.83%
CC(Cn1cccn1)NCC(=O)NC1(C#N)CCCCC1 (stereo not drawn)	4.138%
Cc1cccc(CN2CCCC2c2cncc(Nc3nncs3)n2)c1 (stereo not drawn)	111.5%
CCOc1ccc2nc(CN3CCOC(CN)C3)ccc2c1 (stereo not drawn)	8.772%
CN(C)c1ncnc2c1CCN(Cc1nccs1)CC2.O=C(O)C(F)(F)F	13.78%
COC(C)c1cccc(NCc2cccs2)c1 (stereo not drawn)	2.749%
CCc1ccc2nc(C)cc(C(=O)NC[C@@H]3CCNC[C@H]3O)c2c1	-0.4588%
CCc1ncc(C(=O)NC(C)(C)CC)s1	-4.681%
Cc1cc(C(=O)N2CCc3[nH]cnc3C2C(=O)O)c(-c2ccccc2)o1 (stereo not drawn)	-20.72%
CN(C)C(=O)C1CCC2(CCN(Cc3cnn(C)c3)CC2)C1.O=C(O)C(F)(F)F (stereo not drawn)	-4.25%
O=C(Nc1ccccc1Oc1cccc(F)c1)C1CCS(=O)(=O)C1 (stereo not drawn)	17.61%
Cc1cc(CNC(=O)c2cc(C(C)C)n(C)n2)ccc1S(C)(=O)=O	-6.268%
CCC(=O)N1CCC(c2nnc(Cn3cccn3)n2C2CC2)CC1	6.186%
CN(C)C(=O)c1nc(-c2ccc(S(C)(=O)=O)cc2)c2ccccn12	94.54%
CCc1cc(NCCNc2ccncc2C)n2nc(C)c(C)c2n1	11.08%
O=C(c1ccccn1)N1CCc2ncnc(N3CCOCC3)c2CC1	-1.06%
CCC(CO)N(Cc1ccncc1)Cc1c[nH]nc1-c1ccc(F)cc1 (stereo not drawn)	-8.532%
